# Compounds without any hit were thinned out: in the full panel of roughly 79,000, 15% have a hit. A number with no mark means an inactive call. Activity calls are given as the source filed them. Cut-off read from the data, not from the text of the source: active = growth inhibition above about 70%; inactive = the rest.
# Tests used:
# [1] = NCI Yeast Anticancer Drug Screen. Data for the mec2-1 strain (AID 157); details: S. cerevisiae mec2-1 strain, stronger effect = higher value
# Outline: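 Vehicle-treated cultures served as reference for growth inhibition of compound-exposed mec2-1 yeast.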
# [2] = NCI Yeast Anticancer Drug Screen. Data for the rad14 strain (AID 159);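 note: 0% = growth of vehicle-treated control cultures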; details: S. cerevisiae rad14 strain growth inhibition, stronger effect = higher value
# Outline: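 Yeast cells carrying a defined DNA-repair defect were exposed to compounds, and growth inhibition was calculated relative to vehicle-treated control cultures.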
# [3] = NCI Yeast Anticancer Drug Screen. Data for the sgs1 mgt1 strain (AID 161);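 note: 0% = growth of cultures given vehicle only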; details: S. cerevisiae sgs1 mgt1 strain, stronger effect = higher value
# Outline: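 Genetically altered yeast, compound exposure, growth inhibition relative to vehicle.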
# [4] = NCI Yeast Anticancer Drug Screen. Data for the CLN2oe strain (AID 163);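 note: 0% = growth of vehicle-only control cultures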; details: S. cerevisiae CLN2oe strain, stronger effect = higher value
# Outline: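 Inhibition relative to vehicle-treated yeast is reported. Cells: strain with genetic alteration in cell-cycle control, grown with compound.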
# [5] = NCI Yeast Anticancer Drug Screen. Data for the cln2 rad14 strain (AID 165);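 note: 0% = growth equal to vehicle treated cultures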; details: S. cerevisiae cln2 rad14 strain, stronger effect = higher value
# Outline: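 Each compound was tested on cln2 rad14 yeast. Inhibition of growth was calculated against vehicle-exposed controls.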
# [6] = NCI Yeast Anticancer Drug Screen. Data for the bub3 strain (AID 167); details: S. cerevisiae bub3 mutant strain, stronger effect = higher value
# Outline: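 Compounds were applied to a genetically altered yeast strain carrying a cell-cycle control defect. Growth inhibition was scored against vehicle-treated controls.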
# [7] = NCI Yeast Anticancer Drug Screen. Data for the wt2 strain (AID 169);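 note: 0% = growth of vehicle-treated yeast cultures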; details: S. cerevisiae wt2 strain growth inhibition, stronger effect = higher value
# Outline: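 Inhibition of yeast growth was determined after compound treatment, normalised to controls receiving only vehicle.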
# [8] = NCI Yeast Anticancer Drug Screen. Data for the mlh1 strain (AID 171);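 note: 0% = growth of vehicle-treated control cultures of the same strain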; details: S. cerevisiae mlh1 strain growth inhibition, stronger effect = higher value
# Outline: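 Vehicle-normalised growth inhibition of a repair- or checkpoint-altered yeast strain following compound treatment.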
# [9] = NCI Yeast Anticancer Drug Screen. Data for the sgs1 strain (AID 173);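 note: 0% = growth of vehicle-only control cultures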; details: S. cerevisiae sgs1 mutant, stronger effect = higher value
# Outline: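 Screen format: yeast with repair or checkpoint alterations, compound exposure, growth read relative to vehicle.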
# [10] = NCI Yeast Anticancer Drug Screen. Data for the mlh1 rad18 strain (AID 175); details: S. cerevisiae mlh1 rad18 strain growth inhibition, stronger effect = higher value
# Outline: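 Vehicle-treated cultures served as the reference for growth inhibition in a yeast strain carrying DNA damage repair alterations exposed to each compound.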
# [11] = NCI Yeast Anticancer Drug Screen. Data for the rad18 strain (AID 177); details: S. cerevisiae rad18 mutant growth inhibition, stronger effect = higher value
# Outline: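 Test articles were incubated with altered yeast defective in DNA damage repair. Results are given as inhibition of growth versus vehicle.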
# [12] = NCI Yeast Anticancer Drug Screen. Data for the wt1 strain (AID 149);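 note: 0% = growth of vehicle-treated wt1 cultures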; details: S. cerevisiae wt1 strain (SPY 50644) growth inhibition, stronger effect = higher value
# Outline: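 Yeast wt1 strain exposed to compounds; growth inhibition measured relative to vehicle-treated controls.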
# [13] = NCI Yeast Anticancer Drug Screen. Data for the rad50EPP+ strain (AID 151);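 note: 0% = growth of vehicle-treated control cultures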; details: S. cerevisiae rad50 mutant strain, stronger effect = higher value
# Outline: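 In this screen, rad50EPP+ yeast were exposed to compounds. Growth inhibition was scored against vehicle-treated controls.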
# [14] = NCI Yeast Anticancer Drug Screen. Data for the mgt1 strain (AID 153); details: S. cerevisiae mgt1 mutant growth inhibition, stronger effect = higher value
# Outline: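 mgt1 strain exposed; growth vs vehicle control recorded as inhibition.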
# [15] = NCI Yeast Anticancer Drug Screen. Data for the rad50 strain (AID 155);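 note: 0% = growth of vehicle-only cultures of the same strain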; details: S. cerevisiae rad50 strain growth inhibition, stronger effect = higher value
# Outline: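 Yeast carrying a defined DNA repair defect were exposed to test compounds, and growth was compared with vehicle-treated controls to give percent inhibition.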
# [16] = at 5.0 µM (retest, dose inferred, filed as 0.5)
# [17] = at 50.0 µM (retest, dose inferred, filed as 5.0)
compound,measurement,setting,value
COc1ccc2cc(CN3CCC(C4CCN(Cc5ccc6cc(OC)ccc6c5)CC4)CC3)ccc2c1,growth inhibition,[1]; at 100.0 µM,98% (active)
same,growth inhibition,[2]; at 1.2 µM,-19%
same,growth inhibition,[2]; at 3.7 µM,-13%
same,growth inhibition,[2]; at 11.0 µM,-22%
same,growth inhibition,[2]; at 33.0 µM,9%
same,growth inhibition,[2]; at 100.0 µM,97% (active)
same,growth inhibition,[3]; [16],7%
same,growth inhibition,[3]; [17],4%
same,growth inhibition,[3]; at 50.0 µM,83.2% (active)
same,growth inhibition,[4]; at 1.2 µM,16%
same,growth inhibition,[4]; at 3.7 µM,29%
same,growth inhibition,[4]; at 11.0 µM,19%
same,growth inhibition,[4]; at 33.0 µM,36%
same,growth inhibition,[4]; at 100.0 µM,98% (active)
same,growth inhibition,[5]; [16],19%
same,growth inhibition,[5]; [17],-48%
same,growth inhibition,[5]; at 50.0 µM,64.3%
same,growth inhibition,[6]; at 1.2 µM,-32%
same,growth inhibition,[6]; at 3.7 µM,-35%
same,growth inhibition,[6]; [16],19%
same,growth inhibition,[6]; at 11.0 µM,-28%
same,growth inhibition,[6]; at 33.0 µM,-20%
same,growth inhibition,[6]; [17],0%
same,growth inhibition,[6]; at 50.0 µM,89% (active)
same,growth inhibition,[6]; at 100.0 µM,98% (active)
same,growth inhibition,[7]; at 1.2 µM,0%
same,growth inhibition,[7]; at 3.7 µM,15%
same,growth inhibition,[7]; at 11.0 µM,7%
same,growth inhibition,[7]; at 33.0 µM,-3%
same,growth inhibition,[7]; at 100.0 µM,98% (active)
same,growth inhibition,[8]; at 1.2 µM,-12%
same,growth inhibition,[8]; at 3.7 µM,-15%
same,growth inhibition,[8]; at 11.0 µM,-17%
same,growth inhibition,[8]; at 33.0 µM,-26%
same,growth inhibition,[8]; at 100.0 µM,97% (active)
same,growth inhibition,[9]; at 1.2 µM,14%
same,growth inhibition,[9]; at 3.7 µM,8%
same,growth inhibition,[9]; at 11.0 µM,12%
same,growth inhibition,[9]; at 33.0 µM,3%
same,growth inhibition,[9]; at 100.0 µM,98% (active)
same,growth inhibition,[10]; [16],-8%
same,growth inhibition,[10]; [17],80% (active)
same,growth inhibition,[10]; at 50.0 µM,-19.2%
same,growth inhibition,[11]; at 1.2 µM,0%
same,growth inhibition,[11]; at 3.7 µM,0%
same,growth inhibition,[11]; at 11.0 µM,3%
same,growth inhibition,[11]; at 33.0 µM,22%
same,growth inhibition,[11]; at 100.0 µM,98% (active)
CN(C)CCC(=O)c1c[nH]c2ccccc12,growth inhibition,[12]; at 1.2 µM,-18%
same,growth inhibition,[12]; at 3.7 µM,-7%
same,growth inhibition,[12]; at 11.0 µM,-7%
same,growth inhibition,[12]; at 33.0 µM,-19%
same,growth inhibition,[12]; at 100.0 µM,18%
same,growth inhibition,[13]; at 1.2 µM,-17%
same,growth inhibition,[13]; at 3.7 µM,24%
same,growth inhibition,[13]; at 11.0 µM,16%
same,growth inhibition,[13]; at 33.0 µM,39%
same,growth inhibition,[13]; at 100.0 µM,54%
same,growth inhibition,[14]; at 1.2 µM,-38%
same,growth inhibition,[14]; at 3.7 µM,-10%
same,growth inhibition,[14]; at 11.0 µM,-39%
same,growth inhibition,[14]; at 33.0 µM,-16%
same,growth inhibition,[14]; at 100.0 µM,18%
same,growth inhibition,[15]; at 1.2 µM,-21%
same,growth inhibition,[15]; at 3.7 µM,-17%
same,growth inhibition,[15]; [16],82% (active)
same,growth inhibition,[15]; at 11.0 µM,-26%
same,growth inhibition,[15]; at 33.0 µM,5%
same,growth inhibition,[15]; [17],98% (active)
same,growth inhibition,[15]; at 50.0 µM,73.5% (active)
same,growth inhibition,[15]; at 100.0 µM,49%
same,growth inhibition,[1]; at 1.2 µM,-41%
same,growth inhibition,[1]; at 3.7 µM,-35%
same,growth inhibition,[1]; [16],67%
same,growth inhibition,[1]; at 11.0 µM,-24%
same,growth inhibition,[1]; at 33.0 µM,-8%
same,growth inhibition,[1]; [17],98% (active)
same,growth inhibition,[1]; at 50.0 µM,37.7%
same,growth inhibition,[1]; at 100.0 µM,64%
same,growth inhibition,[2]; at 1.2 µM,-23%
same,growth inhibition,[2]; at 3.7 µM,-29%
same,growth inhibition,[2]; at 11.0 µM,-9%
same,growth inhibition,[2]; at 33.0 µM,-2%
same,growth inhibition,[2]; at 100.0 µM,18%
same,growth inhibition,[3]; [16],15%
same,growth inhibition,[3]; [17],57%
same,growth inhibition,[3]; at 50.0 µM,63%
same,growth inhibition,[4]; at 1.2 µM,-11%
same,growth inhibition,[4]; at 3.7 µM,-14%
same,growth inhibition,[4]; at 11.0 µM,-14%
same,growth inhibition,[4]; at 33.0 µM,-6%
same,growth inhibition,[4]; at 100.0 µM,8%
same,growth inhibition,[5]; [16],77% (active)
same,growth inhibition,[5]; [17],36%
same,growth inhibition,[5]; at 50.0 µM,31.1%
same,growth inhibition,[6]; at 1.2 µM,-23%
same,growth inhibition,[6]; at 3.7 µM,-29%
same,growth inhibition,[6]; [16],22%
same,growth inhibition,[6]; at 11.0 µM,-36%
same,growth inhibition,[6]; at 33.0 µM,-35%
same,growth inhibition,[6]; [17],51%
same,growth inhibition,[6]; at 50.0 µM,64.9%
same,growth inhibition,[6]; at 100.0 µM,37%
same,growth inhibition,[7]; at 1.2 µM,-19%
same,growth inhibition,[7]; at 3.7 µM,-46%
same,growth inhibition,[7]; at 11.0 µM,-19%
same,growth inhibition,[7]; at 33.0 µM,-14%
same,growth inhibition,[7]; at 100.0 µM,25%
same,growth inhibition,[8]; at 1.2 µM,-61%
same,growth inhibition,[8]; at 3.7 µM,-74%
same,growth inhibition,[8]; at 11.0 µM,-56%
same,growth inhibition,[8]; at 33.0 µM,-20%
same,growth inhibition,[8]; at 100.0 µM,37%
same,growth inhibition,[9]; at 1.2 µM,-42%
same,growth inhibition,[9]; at 3.7 µM,-33%
same,growth inhibition,[9]; at 11.0 µM,-34%
same,growth inhibition,[9]; at 33.0 µM,14%
same,growth inhibition,[9]; at 100.0 µM,54%
same,growth inhibition,[10]; [16],47%
same,growth inhibition,[10]; [17],97% (active)
same,growth inhibition,[10]; at 50.0 µM,45.8%
same,growth inhibition,[11]; at 1.2 µM,-55%
same,growth inhibition,[11]; at 3.7 µM,-62%
same,growth inhibition,[11]; at 11.0 µM,-47%
same,growth inhibition,[11]; at 33.0 µM,8%
same,growth inhibition,[11]; at 100.0 µM,57%

# — PubChem BioAssay (NCI)
